Inconclusive results are not listed. Active and inactive are the calls of the source.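 The calls were made as follows, unless noted: active = viability loss from added drug above about 55%, and viability with drug at most 40%, in both replicates (limit read from the data, passing the limit was not always enough); inconclusive = both conditions met in only one replicate; inactive = neither replicate meets both conditions.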
What was measured:
[1] = target: Pantothenate synthetase (Mycobacterium tuberculosis (strain ATCC 25618 / H37Rv)) (UniProt P9WIL5); experiment: Coupled enzyme confirmation of inhibitors against recombinant Mtb PanC (AID 375; call rule not given here;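 also: 0% = full reaction with vehicle and 100% = no enzyme background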); details: coupled enzyme assay; at 10 µM, stronger effect = higher value
[2] = reduced viability of SK-BR-3 breast cancer cells – cell-based, 24 h, human, pilot screen (AID 572;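 active = viability at or below 10% of carrier control in both of two separate runs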;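 also: compound exposure lasted between 18 and 24 h rather than exactly 24 h; 100% = carrier-treated control wells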); details: SK-BR-3 viability, CellTiter-Glo luminescence, at 10 µM, stronger effect = lower value
[3] = HUVEC growth inhibition – cell-based, human, primary screen (AID 575;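 active = viability at or below 30% in both replicate assays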;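 also: 100% = median of untreated cell wells with 0.1% DMSO on each plate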); details: HUVEC proliferation, CellTiter-Glo luminescence, 72 h; at 10 µM; stronger effect = lower value
[4] = H69AR cell proliferation blockers – human, duplicate replicates, primary screen (AID 580;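 active = viability at or under a set limit in both replicates, limit being median viability minus 3 SD, cut at about 48% in these data, passing the limit was not always enough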;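 also: 100% = mean luminescence of untreated wells and 0% = no signal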); details: H69AR lung tumor cells viability, ATP luminescence, 72 h; at 10 µM; stronger effect = lower value
[5] = MRP1 drug-resistance reversers in H69AR cells – cell-based, doxorubicin co-treatment, pilot screen (AID 601); details: CellTiter-Glo, 72 h, at 10 µM; for differential viability (reversal): stronger effect = higher value
[6] = yeast transport mutant growth inhibition pilot in 384-well plates, post-Golgi transport modulator project (AID 636; in the data active = inhibition above about 31%); details: absorbance 615 nm, about 18 h, stronger effect = higher value
[7] = growth suppression of yeast trafficking mutant, preliminary HTS, modulators of trafficking downstream of Golgi apparatus project, 1536-format plate, OD 615 nm (AID 637; in the data active = inhibition above about 30%); details: yeast transport mutant growth, absorbance 615 nm, 18 h; stronger effect = higher value
[8] = S. cerevisiae growth inhibition in permissive medium (OD615), pilot counter-assay for S. cerevisiae lifespan shortening project, permissive growth control (AID 705;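 active = growth inhibition above 25% in both replicates, a cutoff set 3 SD above the mean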); details: OD615, 24 h, at 10 µM, stronger effect = higher value
[9] = S. cerevisiae growth inhibition in restrictive medium, OD615, pilot screen, restrictive growth control, yeast lifespan reduction project (AID 706;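 active = growth inhibition above a set limit, 3 SD over mean compound inhibition, in both replicates, cut at about 43% in these data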;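 also: modified DeaD lifespan yeast strain shifted to restrictive glucose medium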); details: OD615, 48 h, at 10 µM, stronger effect = higher value
[10] = doxorubicin toxicity protection in MRP-1 cells – H69AR cells, CellTiter-Glo, duplicate, MRP-1 activator project, pilot screen (AID 807;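 active = viability increase at or above a cutoff of the median across tested compounds plus 3 SD, cut at about 8.5% in these data, passing the limit was not always enough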;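 also: compound pretreatment 18-22 h then 72 h combined with doxorubicin; 0% = doxorubicin alone and 100% = vehicle without doxorubicin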); details: H69AR viability with doxorubicin, CellTiter-Glo luminescence; at 10 µM; stronger effect = higher value
[11] = viability of HCT116 without oncogenic beta-catenin – human colon tumor cells, pilot screen (AID 823;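 active = cell viability at or below a set limit in both duplicate runs, the limit being the all-compound median minus 4 SD, cut at about 23% in these data, passing the limit was not always enough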;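 also: 0% = wells killed by 20 µM Hyamine and 100% = untreated DMSO cell wells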); details: HCT116 beta-catenin knockout viability, CellTiter-Glo, 60 h; at 10 µM; stronger effect = lower value
[12] = RAM pathway blockade in budding yeast – dse1pr::URA3 reporter, 5-FOA selection, pilot screen (AID 869;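 active = inhibition over a set limit, the all-compound mean plus 3 SD, in both replicate runs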;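 also: 0% = DMSO wells with no growth and 100% = 10 µM 1-NA-PP1 with full growth; RAM network block rescues cells from 5-FOA so hits raise OD615 growth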); details: S. cerevisiae dse1pr::URA3 5-FOA growth, OD615, 2 d, at 10 µM, stronger effect = higher value
[13] = H69AR cells + 2 uM doxorubicin, measured here: viability with 2 uM doxorubicin, stronger effect = lower value
[14] = H69AR cells, compound alone cytotoxicity

Chain of Pantothenate synthetase (Mycobacterium tuberculosis (strain ATCC 25618 / H37Rv)) (P9WIL5 whole entry, looked up): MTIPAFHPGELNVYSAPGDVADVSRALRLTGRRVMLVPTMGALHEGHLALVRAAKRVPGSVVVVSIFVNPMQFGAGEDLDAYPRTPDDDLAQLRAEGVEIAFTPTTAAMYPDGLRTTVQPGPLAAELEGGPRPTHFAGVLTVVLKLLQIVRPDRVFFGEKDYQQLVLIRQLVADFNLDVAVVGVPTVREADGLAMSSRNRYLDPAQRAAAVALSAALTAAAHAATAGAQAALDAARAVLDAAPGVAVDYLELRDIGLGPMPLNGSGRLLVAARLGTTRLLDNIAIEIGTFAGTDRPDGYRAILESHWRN

SMILES	inhibition [1]	viability [2]	viability [3]	viability [4]	differential viability (reversal) ([5]; H69AR cells + 2 uM doxorubicin)	viability [5, 13] [%]	viability [5, 14] [%]	inhibition [6]	inhibition [7]	growth inhibition [8]	growth inhibition [9]	viability increase [10]	viability [11]	inhibition [12]
CCCC(=O)OCC[N+](C)(C)C	0% (inactive)	83% (inactive)	93.4% (inactive)	101% (inactive)	-4.88% (inactive)	106	101	1.04% (inactive)	40.7% (active)	–	–	–	–	–
CC1=NOC2(C)Nc3ncnn3C(c3ccccc3)C12 (centres undefined)	0% (inactive)	118% (inactive)	93% (inactive)	94.5% (inactive)	-3.04% (inactive)	97.5	94.5	-6.03% (inactive)	7.9% (inactive)	–	–	–	–	–
CCC(C)NC(=O)c1c(N)n(CC2CCCO2)c2nc3ccccc3nc12 (centres undefined)	0% (inactive)	93% (inactive)	53.4% (inactive)	–	-8.02% (inactive)	61.5	53.4	-0.4% (inactive)	4.92% (inactive)	–	–	–	–	–
CN1CCN(c2c[nH]c(=O)[nH]c2=O)CC1	0% (inactive)	110% (inactive)	90.6% (inactive)	96.7% (inactive)	5.06% (inactive)	91.6	96.7	-7.53% (inactive)	-6.29% (inactive)	–	–	–	–	–
CCOC(=O)C(C)Oc1cc(C)cc2oc(=O)c3c(c12)CCCC3 (centres undefined)	–	–	–	–	–	–	–	–	–	-9.51% (inactive)	-2.87% (inactive)	-4.65% (inactive)	70.3% (inactive)	1.43% (inactive)
CN1CC[C@@]23CCCC[C@@H]2[C@@H]1Cc1ccc(O)cc13	1% (inactive)	88% (inactive)	79.4% (inactive)	95.8% (inactive)	7.79% (inactive)	88	95.8	-3.12% (inactive)	-0.33% (inactive)	–	–	–	–	–
CCOCC(=O)NC1CCSC1=O (centres undefined)	0% (inactive)	74% (inactive)	99.4% (inactive)	93.8% (inactive)	0.265% (inactive)	93.6	93.8	-9.45% (inactive)	5.16% (inactive)	–	–	–	–	–
CN1CCN(C(=O)COc2ccc(-c3nc4ccccc4s3)cc2)CC1	–	–	–	–	–	–	–	–	–	-5.45% (inactive)	10.8% (inactive)	-4.38% (inactive)	66.1% (inactive)	2.09% (inactive)
CCCCN1C(=O)NC(=O)C2(Cc3c(nc4c(C)cccn4c3=O)N3CCc4ccccc4C32)C1=O (centres undefined)	3% (inactive)	111% (inactive)	–	–	-19.7% (inactive)	75.6	55.8	3.56% (inactive)	10.5% (inactive)	–	–	–	–	–
O=C(CN1CCN(Cc2cccc(Cl)c2)C1=O)N1CCC2(CC1)OCCO2	2% (inactive)	–	87.6% (inactive)	89.5% (inactive)	-2.12% (inactive)	91.7	89.5	-3.12% (inactive)	-2.7% (inactive)	–	–	–	–	–
Cc1ccc2c(c1)[C@@H]1CN(C)CC[C@@H]1N2C(=O)Nc1cccc(C(F)(F)F)c1	9% (inactive)	–	–	69.9% (inactive)	-8.21% (inactive)	78.1	69.9	1.45% (inactive)	1.15% (inactive)	–	–	–	–	–
N=C(N)c1c(O)n(C2CCCCC2)c(=O)n(C2CCCCC2)c1=O	0% (inactive)	–	2.35% (active)	2.02% (active)	0.155% (inactive)	1.86	2.02	-9.32% (inactive)	7.14% (inactive)	–	–	–	–	–
CCOC(=O)C1SC2(C(F)F)CC1(O)c1c(c(OC)c3occc3c1OC)O2 (centres undefined)	0% (inactive)	91% (inactive)	93.3% (inactive)	104% (inactive)	22.9% (inactive)	80.9	104	-4.73% (inactive)	0.73% (inactive)	–	–	–	–	–
CN(C)CCN=Cc1c(O)n(-c2cccc3ccccc23)c(=O)[nH]c1=O	6% (inactive)	–	103% (inactive)	105% (inactive)	11.9% (inactive)	92.8	105	-5.87% (inactive)	1.9% (inactive)	–	–	–	–	–
COc1ccc(Cc2nccc3cc(OC)c(OC)cc23)cc1OC	0% (inactive)	88% (inactive)	78.6% (inactive)	81.7% (inactive)	-0.28% (inactive)	82	81.7	0.39% (inactive)	-2.5% (inactive)	–	–	–	–	–
Clc1ccc(COC(Cn2ccnc2)c2ccc(Cl)cc2Cl)cc1 (centres undefined)	2% (inactive)	123% (inactive)	73.4% (inactive)	–	-9.47% (inactive)	48	38.5	–	–	–	–	–	–	–
CC(C)(C)P(=O)(c1ccncc1)N1CCCC1 (centres undefined)	4% (inactive)	111% (inactive)	105% (inactive)	92.8% (inactive)	-5.79% (inactive)	98.6	92.8	-7.3% (inactive)	-2.18% (inactive)	–	–	–	–	–
